# Experimental data: PubChem BioAssay AID588517 (NMMLSC, 2011)
# Screen size: about 1,700 compounds; about 65 (4%) were called active. The list is a sample of the results. A number with no mark means an inactive call.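 How the source made its calls: active means fluorescence ratio to DMSO above its plate's cutoff, the plate mean ratio plus 5 SD (cut at about 210% in these data); inactive means the rest.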
# Test: intrinsic fluorescence of compounds, yeast control strain – S. cerevisiae AD/pABC3, flow cytometry, Cherry Pick1 set, artefact control for antifungal efflux pump inhibitor project, confirmation (AID 588517);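 further: unstained yeast with no Nile Red so the signal is compound autofluorescence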
# Conditions: S. cerevisiae AD/pABC3, compound fluorescence, at 10 µM, active compounds read high
row,SMILES,fluorescence ratio to DMSO
1,COc1ccccc1NC(=O)C1CCCN1S(=O)(=O)c1ccc(Cl)cc1 (stereo unspecified),108%
2,CN=C(c1ccccc1)c1c(C)cccc1C,103%
3,Cc1ccc(Cn2c(C)nc3c(c2=O)c2nc4ccccc4nc2n3Cc2ccco2)cc1,105%
4,O=C(CCCCCn1c(=O)[nH]c2ccccc2c1=O)NCCc1c[nH]c2ccccc12,110%
5,CCOc1ccccc1/C=c1\sc2nc(-c3ccco3)nn2c1=O,126%
6,O=C(Cc1ccccc1)NCC1OCCc2ccccc21 (stereo unspecified),109%
7,CCc1ccc(NC(=O)Cn2ncn3c(cc4ccccc43)c2=O)cc1,105%
8,COc1ccc(C(=O)NC2CC(C)(C)Cc3c2cnn3-c2ccccc2)c(OC)c1 (stereo unspecified),100%
9,COc1cccc(-c2sc3ccc(OC)cc3c2-c2ccc(OCCN3CCCCC3)cc2)c1,103%
10,CCn1c(/C=C/c2ccc([N+](=O)[O-])o2)nc2ccccc2c1=O,431% (active)
11,Cc1ccc(Cn2nnc3c(=O)[nH]c(C4CCN(S(=O)(=O)/C=C/c5ccccc5)CC4)nc32)cc1,110%
12,Cc1cc(/C=N/NC(=O)CC2(C)OCCO2)c(C)n1-c1ccc(Cl)c(Cl)c1,102%
13,CCOC(=O)CNC(=O)CSc1nnnn1-c1cc(C)ccc1C,101%
14,COc1ccc(C(=O)C2CCCN(Cc3cccn3-c3ccccn3)C2)c(C)c1 (stereo unspecified),109%
15,CCNc1c(NS(=O)(=O)c2ccc(C3CCCCC3)cc2)c(=O)oc2ccccc12,94%
16,O=C1NC(=O)C2C1C(c1ccc([N+](=O)[O-])cc1)=NN2Cc1ccccc1 (stereo unspecified),152%
17,CCCCOc1ccc(C(=O)NCC(=O)OCC(=O)c2c(N)n(C)c(=O)n(C)c2=O)cc1,97.6%
18,Cc1ccc2[nH]c3c(=O)n(CC(=O)NCCc4ccc(Cl)cc4)ncc3c2c1,107%
19,Cc1nn(C)cc1N1C(=O)c2cccc3c(N)ccc(c23)C1=O,111%
20,COc1ccc(/C=C(\C#N)c2c[nH]c3ccccc23)cc1,106%
21,CCNC(=O)c1c(O)c2cccc3c2n(c1=O)CC3,83.8%
22,Cc1nc2c(C(=O)NCc3ccc4c(c3)OCO4)c[nH]n2c(=O)c1Cc1ccccc1F,84.3%
23,CSCCC(NS(=O)(=O)c1ccc(C)cc1)C(=O)N1CCCC1 (stereo unspecified),90.1%
24,CC(/C=C/c1ccccc1)=N\NC(=O)C1CC1(C)c1ccccc1 (stereo unspecified),94.4%
25,CCCc1nnc(SCC(=O)Nc2ccc(C(=O)OCC)cc2)o1,116%
26,Cc1cc(C(=O)Nc2ccc(C)c(S(=O)(=O)N3CCOCC3)c2)c2ccccc2n1,91.8%

row,SMILES,fluorescence ratio to DMSO
1,Cc1csc(NC(=O)c2ccc(-c3ccc(Cl)cc3Cl)o2)n1,96.6%
2,Cc1cccc(NC(=O)COc2ccccc2C)n1,95%
3,O=C(Cn1c(COc2ccccc2)nc2ccccc21)Nc1cc(Cl)c(Cl)cc1Cl,93.4%
4,CCCCCC(=O)Nc1ccc(C(=O)N/N=C/c2ccc([N+](=O)[O-])cc2)cc1,103%
5,C=CCC[C@@H](Cc1ccc(F)cc1)C(=O)OC[C@H](Cc1c[nH]c2ccccc12)NC(=O)[C@@H](CC=C)CC(=O)N(CCO)Cc1ccccc1,92.1%
6,CC[n+]1cc(C)ccc1/C=C/c1ccc(N(C)C)cc1,1680% (active)
7,Cc1ccc(N=C2NC(=O)/C(=C/C=C/c3ccco3)S2)cc1C,104%
8,Cc1ccc(/C=C(\C#N)C(=O)Nc2cccc3ncccc23)o1,98.6%
9,CN(C)S(=O)(=O)c1cc(C(=O)Nc2ccn(C)n2)c(Cl)cc1Cl,93.7%
10,NNC(=O)COc1ccc(C2SCCS2)cc1,85.2%
11,O=C(Nc1ccc(NC(=O)c2cccs2)cc1)c1ccc2ccccc2c1,109%
12,O=C(CN1C(=O)C2C3CCC(C3)C2C1=O)Oc1ccc2ccccc2c1 (stereo unspecified),107%
13,COc1ccc(C(=O)NC(=S)Nc2ccc(N3CCCC3)cc2)cc1OC,102%
14,COc1ccc(S(=O)(=O)N2CCOC2CNC(=O)C(=O)NCc2ccc(F)cc2)cc1 (stereo unspecified),113%
15,CC12CCC(C(=O)N(c3cccc(Cl)c3)C1=O)C2(C)C (stereo unspecified),102%
16,CCOc1ccc2nc(Cl)c(C3CC(c4ccccc4)=NN3C(=O)c3cccs3)cc2c1 (stereo unspecified),95.5%
17,COc1ccc2[nH]c3c(C)c4cc[n+](C)cc4c(C)c3c2c1,115%
18,CC(C)C(=O)N1CCC2(CC1)Oc1ccc(F)cc1C(=O)C21CC(c2ccccc2)=NO1 (stereo unspecified),97.8%
19,O=C(OCc1ccc(-c2ccccc2)cc1)c1cccc(O)c1,116%
20,COc1ccc(NC(=S)N2CCc3cc(OC)c(OC)cc3C2)cc1,102%
21,CCOC(=O)c1c(NC(=S)NC(=O)c2ccco2)sc2c1CCCC2,81.2%
22,COc1ccccc1/C=C/C=N/n1c(-c2ccc(Cl)cc2Cl)n[nH]c1=S,101%
23,O=C(CNC(=O)c1ccc(-c2ccccc2)cc1)OCc1ccc(Cl)cc1,110%
24,CCOc1ccc(C2/C(=C(/O)c3ccc4c(c3)CC(C)O4)C(=O)C(=O)N2CCCn2ccnc2)cc1 (stereo unspecified),107%
25,CN1CCN(S(=O)(=O)c2ccc(NC(=S)NC(=O)C3CC3)cc2)CC1,106%
26,Cc1oc2cc3oc(=O)ccc3cc2c1C,104%

row,SMILES,fluorescence ratio to DMSO
1,CC(/C=N/NC(=O)c1cc(-c2ccc3ccccc3c2)n[nH]1)=C\c1ccco1,88.7%
2,C/C(N)=C(/C#N)C(=O)COC(=O)c1cc(-c2cccc(Br)c2)nc2ccccc12,110%
3,CC1CCc2c(sc(NC(=O)c3ccc(Cn4cc(Br)cn4)o3)c2C(N)=O)C1 (stereo unspecified),100%
4,O=S(=O)(c1ccccc1)N1CCc2ccccc21,163%
5,CCOc1ccc(/C=C2\SC(=S)N(NC(=O)c3ccncc3)C2=O)cc1OC,100%
6,COc1ccccc1CSc1ncc(-c2ccc([N+](=O)[O-])cc2)[nH]1,110%
7,Cc1ccc(OCc2cc(C(=O)N(C)CCc3ccccc3)no2)cc1C,106%
8,O=C(NCc1ccccc1)C(=O)NCC1OCCN1S(=O)(=O)c1ccc(Br)cc1 (stereo unspecified),90.8%
9,CSCCC(NC(=O)COc1ccccc1)C(=O)OCCOc1ccc(Br)cc1 (stereo unspecified),93.4%
10,O=C(Cc1ccc(Br)cc1)N1CCN(c2ccccn2)CC1,98.2%
11,COc1ccc(-c2sc3ccccc3c2-c2ccc(OCCN3CCOCC3)cc2)cc1,108%
12,CCCCN1C(=O)/C(=C/C=C2/C=Cc3ccccc3N2CC)SC1=S,68.5%
13,COc1ccc2sc(-c3ccccc3OC)c(-c3ccc(OCCN4CCCC4)cc3)c2c1,112%
14,COc1ccc(C(=O)NC2CCCc3c2cnn3-c2cccc(C)c2C)c(OC)n1 (stereo unspecified),92.9%
15,O=C(CSc1nnc(-c2cccnc2)n1Cc1ccco1)c1ccc(Cl)c(Cl)c1,104%
16,C[n+]1ccc(/C=C/c2c[nH]c3ccccc23)cc1,385% (active)
17,Cc1ccc2c(c1)NC(=O)[C@@]1(C)[C@@H](c3ccccc3)[C@H]3COc4ccc(Cl)cc4[C@@H]3N1C2=O,103%
18,O=C(/C=C/c1c(Cl)cccc1Cl)NCc1ccccc1,98.2%
19,Cc1c(CCOC(=O)CC23CC4CC(CC(C)(C4)C2)C3)sc[n+]1Cc1ccc([N+](=O)[O-])cc1,106%
20,CCCCCCCCCCCCCCCC(=O)OC/C=C(C)/C=C/C=C(C)/C=C/C1=C(C)CCCC1(C)C,106%
21,COc1cccc(NC(=O)CN(C)C(=O)/C=C/c2cc(OC)ccc2OC)c1,91.9%
22,Cc1cc(C)cc(NC(=O)C(OC(=O)c2ccc(O)cc2)c2ccccc2)c1 (stereo unspecified),103%
23,Cc1nn(C)cc1C(=O)Nc1ccccc1Br,85.7%
24,CCCc1nc(N2CCN(C)CC2)c2sc(=S)n(-c3ccccc3)c2n1,99.3%
